# In ChEMBL document CHEMBL4513216, “Probing the Open Global Health Chemical Diversity Library for Multistage-Active Starting Points for Next-Generation Antimalarials” (ACS Infect Dis, 2020):
# In all, about 68,000 compounds went through this assay and about 2,700 (4%) showed an effect of 50% or more. Only a selection was taken, and strong results are over-represented in it overall.
# Test system: Plasmodium berghei
# Assay: Screen against P. berghei liver stage (PbLuc), transformed with Luciferase, at 2uM
# Format: functional, HepG2
# Settings: tested at 2 uM
row,SMILES,INHIBITION [%]
1,N#Cc1ccc(C(=O)N2CCC(Oc3ccc(C#N)cn3)CC2)cc1,20.49
2,CS(=O)(=O)CC1(CNc2ccc(C#N)c(C(F)(F)F)c2)CC1,39.25
3,CN(C)C(=O)CCS(=O)(=O)Cc1cc(Cl)c2c(c1)OCO2,66.2
4,COCC(=O)N1CCN(C(=O)C2CCCCC2)[C@@H](C(=O)OC)C1,72.68
5,CN(C)C(=O)CN1CCC2(CCN(S(C)(=O)=O)CC2)C1=O,39.73
6,CCc1n[nH]c(C2CN(C(=O)c3ncoc3CC)CCO2)n1 (stereo not drawn),-15.34
7,c1cnnc(N2CCCC2CNCc2cscn2)c1 (stereo not drawn),4.19
8,CO[C@H]1CCN(Cc2ccccn2)[C@@H]2CN(Cc3ccco3)C[C@H]12,23.7
9,Cn1c(CS(=O)(=O)Cc2ccc(Cl)cc2)cc(=O)n(C)c1=O,26.34
10,CN(C(=O)c1ccco1)C1CCC(NC(=O)OC(C)(C)C)CC1 (stereo not drawn),38.67
11,CC(C)Nc1nc2c(c(NC3CC3)n1)CCN(Cc1nccn1C)CC2,34.71
12,Cc1ncsc1CCC(=O)NC1CCN(c2ncccc2C#N)CC1,51.81
13,CC(NCc1cccnc1)c1cc2c(cc1Br)OCCO2 (stereo not drawn),52.83
14,Cn1cc(N2CCC(NC(=O)c3ccccc3F)C2=O)cn1 (stereo not drawn),63.1
15,Cc1ccc(CN2CC[C@@H]3[C@@H]2CCN3C(=O)Cc2cccs2)o1,-45.36
16,CC(C)(C)c1n[nH]cc1CNCC1CCN(C2CC2)C1 (stereo not drawn),10.43
17,COc1ccc(N2CCC(N(C)C(=O)C(C)SC)CC2)cc1 (stereo not drawn),27.5
18,CCn1c(N)nc2cc(C(=O)N3CCCN(C)CC3)cnc21,63.1
19,COCCOc1ncccc1C(=O)N1CCCC1Cn1cc(C)cn1 (stereo not drawn),-17.31
20,Cc1nn(C)c2c(=O)n(C)c(NCC3CCCO3)nc12 (stereo not drawn),37.45
21,CC[C@@H]1N(Cc2ccc(C)s2)CCC[C@]12CCC(=O)N2C,20.42
22,Cc1cc(C2CCCN2C(=O)Cn2c(C)cc(=O)c3ccccc32)on1 (stereo not drawn),64.83
23,CCN1C[C@H]2C3(CCN(C(C)=O)CC3)CC[C@@]2(C(=O)N(C)C)C1,17.47
24,Cc1cc(C(O)CCNC(=O)c2ccc(Cl)s2)c(C)o1 (stereo not drawn),-16.88
25,Cc1ncsc1CNC(=O)N1CCN(Cc2ccccc2)CC1C (stereo not drawn),51.4
26,COc1ccc(CNC(=O)N2CCN(C)[C@@H]3CS(=O)(=O)C[C@@H]32)cc1,-47.18

row,SMILES,INHIBITION [%]
1,CCNc1cc2c(nn1)CCN(C(=O)C(C)c1c(C)noc1C)C2 (stereo not drawn),-45.83
2,CC(C)N(CCCNC(=O)C1CC(=O)N(C)C1)S(C)(=O)=O (stereo not drawn),2.97
3,COC(=O)CC(c1cccnc1)c1oc(C)cc(=O)c1O (stereo not drawn),24.02
4,Cc1cc(C2CCCN(C(=O)CCc3cscn3)C2)n[nH]1 (stereo not drawn),-0.13
5,CC1CN(Cc2noc(C3CC3)n2)CCN1Cc1noc(C2CC2)n1 (stereo not drawn),33.82
6,N#Cc1ccc(CNCC2CCN(CCO)CC2)cc1,1.07
7,N#Cc1cccc(N2CCC3(CCC(=O)N(CC(N)=O)C3)CC2)n1,-30.57
8,Cc1noc(C)c1CN1CCc2ncc(CN(C)C)n2CC1,1.48
9,Cc1cc2c(=O)n3c(nc2s1)CCN(C(=O)c1cnn(C)c1)CC3,-18.04
10,Cc1c[nH]nc1C1CCN(S(=O)(=O)N(C)C)CC1,20.73
11,O=C(CN1CCOc2ccccc2C1)NCc1cc2n(n1)CCNC2,5.75
12,Cc1nc2[nH]cnc(NCCN3CCOCC3)c-2n1,-7.81
13,Cc1csc(CCNc2ccc(C#N)cn2)n1,20.29
14,CN(C)c1cc(C(=O)NCC2(c3ccc(F)cc3)CC2)ccn1,87.73
15,O=C(Cc1cccnc1)N1CCCC(n2cncn2)C1 (stereo not drawn),-7.82
16,O=C(C1CCCC1)N1CCC2(CC1)COCCN2CC1CC1,-11.91
17,O=C1Nc2ccccc2CNC12CCN(CC1CCCC1)CC2,-7.08
18,c1ccc(COC[C@@H]2CCC[C@]23CN(Cc2nccs2)CCO3)nc1,17.24
19,Fc1cccc(Cl)c1CN1CCn2c(nnc2C2CC2)C1,7.67
20,CCN(Cc1noc(C2CCC2)n1)C(=O)c1cnc2ccccc2c1,19.53
21,CC(C)C[C@H](N)COc1cccc(F)c1Oc1ccc(Cl)cc1,32.24
22,CCc1nnc(NC(=O)NCCN(C)C(=O)OC(C)(C)C)s1,-23.06
23,O=C(CC1CC2(CCNCC2)c2ccccc21)NCC1CC1 (stereo not drawn),-1.81
24,Cc1cc(CN2CCC(CNC(=O)Cc3ccc(F)cc3)C2)[nH]n1 (stereo not drawn),-73.43
25,O=C(c1ccccn1)N1C[C@@H]2OCC(=O)N(CC3CCCCC3)[C@@H]2C1,56.16
26,CCc1nc(CCNC(=O)Nc2ccc(C(=O)NC)cc2)cs1,-58.5

row,SMILES,INHIBITION [%]
1,CC(C)c1ccc(OCC(=O)NS(=O)(=O)c2cccnc2)cc1,-1.85
2,CC1CN(CC(=O)NCCc2ccncc2)Cc2ccccc2O1 (stereo not drawn),11.9
3,Cc1nc(CNCc2c(C(C)C)nn(C)c2N2CCOCC2)cs1,7.64
4,CC(C)NC(=O)C1CCc2nnc(CNC(=O)C3CC3)n21 (stereo not drawn),52.23
5,CC(C)n1c(C2CCCN(Cc3ccnn3C)C2)nc2ccccc21 (stereo not drawn),16.87
6,CSc1nccc(N2CCC(NCc3ccc4c(c3)OCO4)CC2)n1,46.95
7,N#Cc1cccnc1NCc1cccc(C(=O)NCC2CCCCO2)c1 (stereo not drawn),27.85
8,COCCN1C[C@@H]2CC[C@H]1CN(C(=O)CCc1c(C)nn(C)c1C)C2,-23.17
9,CCC1c2ccccc2CCN1C(=O)c1ccnc(C(=O)OC)c1 (stereo not drawn),20.34
10,CC(O)c1cccc(Nc2nc(NCCO)c3ccccc3n2)c1 (stereo not drawn),60.26
11,O=C(CSC1CCCC1)N1CCN(C(=O)C2CC2c2cccs2)CC1 (stereo not drawn),10.39
12,CCN1C(=O)CCCC12CCCN(C(=O)c1cc(C)oc1C)C2 (stereo not drawn),19.09
13,CC(=O)Nc1cccc(C(=O)Nc2cnc3n2CCCC3)c1,19.61
14,Cc1cnc2c(S(=O)(=O)N(C)C3CCS(=O)(=O)C3)cccc2c1 (stereo not drawn),47.87
15,OC(CNc1ccc(Cl)cn1)CN1CCOCC1 (stereo not drawn),12.58
16,CC(=O)c1c(C)nn(S(=O)(=O)c2ccc(Cl)cc2)c1C,11.8
17,O=C(NCC1CC1)C1CN(C(=O)Nc2ccccc2)CC12CCOCC2 (stereo not drawn),-48.3
18,COCCN(Cc1ccoc1)S(=O)(=O)c1ccc(F)c(C)c1,-10.1
19,CN1CCc2[nH]cnc2C12CCN(C(=O)CCc1cccs1)CC2,46.51
20,C[S+]([O-])c1nncn1CC(=O)c1ccc2c(c1)CCO2 (stereo not drawn),-0.75
21,Cc1oc(NC(=O)C(C)N2CCN(C(C)(C)CO)CC2)c(C#N)c1C (stereo not drawn),10.1
22,CCC(=O)N(CC)CCc1nccs1,36.57
23,CN(c1ccc(C(=O)NCCN2CCOCC2)c(Cl)c1)S(C)(=O)=O,2.31
24,CCN(Cc1ccncc1)C(=O)C1COc2c(cccc2OC)C1 (stereo not drawn),57.75
25,Cc1ccc(Oc2cc(F)ccc2O[C@@H]2CCC[C@@H](N)[C@H]2O)cc1,6.13
26,Cc1cc(NS(=O)(=O)c2ccc(Cl)s2)ccc1-n1cccc1C(=O)O,31.15

row,SMILES,INHIBITION [%]
1,CC(=O)c1c(F)cccc1NCC(O)C(C)(C)C (stereo not drawn),53.44
2,CC(=O)N1CCC(c2cnc(-c3c(C)nn(C)c3C)cn2)CC1,34.06
3,CC(C)c1ncc(CN2C[C@@H](CN3CCC(O)CC3)[C@@H](CO)C2)cn1,-142.15
4,CN(C)c1ccc(C(=O)NCc2cccnc2-n2cncn2)cc1F,20.19
5,COCCN(Cc1nc2c(cnn2C)c(=O)[nH]1)C(C)c1ccccc1 (stereo not drawn),68.24
6,Cc1nc(C(C)C)ncc1C(=O)N1CCCC(N2CCCC2)C1 (stereo not drawn),11.44
7,Cc1cc(CC(=O)N2CCN(CC3CC3)[C@@H]3CS(=O)(=O)C[C@@H]32)ccc1F,-10.66
8,COc1cccc(CN2CCC(CO)(Cc3ccc(Cl)cc3)CC2)c1O,71.83
9,c1ccc(OC2C[C@@H]3CN(Cc4cnccn4)C[C@@H]3C2)cc1 (stereo partly drawn),50.32
10,CC1CCN(S(=O)(=O)N2CCCC(c3cccc(C(=O)O)c3)C2)CC1 (stereo not drawn),-18.41
11,COc1ccc(-n2nnnc2C(C)(C)Nc2ccc(C)cc2C)cc1,57
12,O=C(Nc1ccccc1)N1CC(C(=O)N2CCCC2)C2(CCOCC2)C1 (stereo not drawn),51.72
13,O=C(c1ccccc1)N1CCCC2(CCN2Cc2cccc(F)c2)C1 (stereo not drawn),29.03
14,CNC(=O)C1(c2cnccn2)CCCN1C(=O)c1ccn(C)n1 (stereo not drawn),43.89
15,Cn1ncc2c(=O)[nH]c(CN3CCCC3CC(C)(C)C)nc21 (stereo not drawn),70.27
16,Cc1noc(C(C)N2CCN(Cc3nnc(C4CC4)o3)CC2)n1 (stereo not drawn),-4.99
17,CC(C)c1nc2n(n1)CC(NCc1nnc(C3CC3)o1)CC2 (stereo not drawn),-30.61
18,CCc1c(C(=O)N2CCC3(CCCN(CCO)C3=O)C2)csc1C (stereo not drawn),40.64
19,COc1cccc([C@H]2CN(C(=O)c3ccccc3)[C@@H]3CCCN[C@H]23)c1,34.48
20,Cc1ccc(CNC2CC3(CCN(CCO)CC3)c3ccccc32)s1 (stereo not drawn),47.05
21,CCc1cn[nH]c1C1CCCN(C(=O)c2cc(C(C)C)on2)C1 (stereo not drawn),22.34
22,Cn1ccnc1SCCNC(=O)CC1CCc2ccccc21 (stereo not drawn),1.88
23,CC(C)(C)n1nnnc1CN(Cc1ccccc1)Cc1ccc(Cl)cc1,8.33
24,CC(NC(=O)NCCCN1CCc2ccccc2C1)c1nncn1C (stereo not drawn),10.53
25,CCc1ncc2c(n1)CN(CC(=O)Nc1cccnc1)CC2,-28.98
